Data: PubChem BioAssay (NCATS)
Inconclusive results are not listed. Activity calls are given as the source filed them. The call rests on the fitted dose curve; in most records, active means well fitted curve in the direction sought with a large enough effect; inconclusive means small, poorly fitted or top-dose-only effect, or another doubt; inactive means no such curve, though single readings can be large; an effect the other way counts as inactive or inconclusive.

Tests used:
HEK293 = experiment: Cytotoxic Profiling of Annotated Libraries Using Quantitative High-Throughput Screening (AID 1296008); conditions: Five cell lines viability, CellTiter-Glo ATP luminescence, 48-72 h; max response: active compounds read low; further: nearly all actives have a fitted effect of over 60% in size
How it was run: (§1)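 Cytotoxicity was measured as CellTiter-Glo ATP luminescence, read after 10 min at room temperature. Compound treatment of the cells lasted 48 or 72 hr at 37 degrees Celsius in a qHTS format.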

HaCat = experiment: as above; conditions: Five cell lines viability, CellTiter-Glo ATP luminescence, 48-72 h; max response: active compounds read low
How it was run: as §1

KB-3-1 = experiment: as above; conditions: Five cell lines viability, CellTiter-Glo ATP luminescence, 48-72 h; max response: active compounds read low
How it was run: as §1

NIH3T3 = experiment: as above; conditions: Five cell lines viability, CellTiter-Glo ATP luminescence, 48-72 h; max response: active compounds read low
How it was run: as §1

C33A = experiment: Primary qHTS to identify gynecologic anti-cancer compounds using libraries of approved drugs and bioactive compounds (AID 1345084); conditions: Gynecologic cancer cell panel viability, ATPlite luminescence, 48 h; series mostly up to 57.5 µM; further: nearly all actives have a fitted effect of over 55% in size
How it was run: (§2)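 48 h compound exposure at 37 C, 5% CO2; five-point qHTS. ATPlite luminescence readout of cell ATP.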

CAOV3 = experiment: as above; conditions: Gynecologic cancer cell panel viability, ATPlite luminescence, 48 h; series mostly up to 57.5 µM
How it was run: as §2

CASKI = experiment: as above; conditions: Gynecologic cancer cell panel viability, ATPlite luminescence, 48 h; series mostly up to 57.5 µM
How it was run: as §2

Es-2 = experiment: as above; conditions: Gynecologic cancer cell panel viability, ATPlite luminescence, 48 h; series mostly up to 57.5 µM
How it was run: as §2

HeLa = experiment: as above; conditions: Gynecologic cancer cell panel viability, ATPlite luminescence, 48 h; series mostly up to 57.5 µM
How it was run: as §2

Hek293T = experiment: as above; conditions: Gynecologic cancer cell panel viability, ATPlite luminescence, 48 h, control line for the selectivity index; series mostly up to 57.5 µM
How it was run: as §2

JEG-3 = experiment: as above; conditions: Gynecologic cancer cell panel viability, ATPlite luminescence, 48 h; series mostly up to 57.5 µM
How it was run: as §2
On the % scale 0 is the no-effect control and ±100 the full control effect.

C[C@@H]1CC[C@]2(C(=O)O[C@@H]3O[C@H](CO)[C@@H](O)[C@H](O)[C@H]3O)CC[C@]3(C)C(=CCC4[C@@]5(C)C[C@@H](O)[C@H](O)[C@@](C)(C(=O)O[C@H]6[C@H](O)C[C@@]7(C)C(CC[C@]8(C)C7CC=C7[C@H]9[C@](C(=O)O[C@@H]%10O[C@H](CO)[C@@H](O)[C@H](O)[C@H]%10O)(CC[C@@H](C)[C@@]9(C)O)CC[C@]78C)[C@@]6(CO)C(=O)O)C5CC[C@]43C)[C@@H]2[C@]1(C)O (stereo partly drawn)
inactive: max response (HEK293) -9.28% | max response (HaCat) -16.1% | outcome (KB-3-1) | max response (NIH3T3) 4.48% | activity change, negative = cytotoxicity (C33A) 2.44% [at 6.55 µM] | activity change, negative = cytotoxicity (CAOV3) 6.22% [at 6.55 µM] | activity change, negative = cytotoxicity (CASKI) 11.5% [at 6.55 µM] | activity change, negative = cytotoxicity (Es-2) -0.958% [at 6.55 µM] | activity change, negative = cytotoxicity (HeLa) -3.59% [at 6.55 µM] | activity change, negative = cytotoxicity (Hek293T) 2.04% [at 6.55 µM] | activity change, negative = cytotoxicity (JEG-3) -2.9% [at 6.55 µM]

C=C1CCC2C(C)(C)CCC[C@]2(C)[C@H]1C/C=C(\CO)C(=O)C(=O)O (stereo partly drawn)
inactive: max response (HEK293) 1.79% | max response (HaCat) 3.5% | max response (KB-3-1) -9.53% | max response (NIH3T3) -2.57% | Potency (C33A) | Potency (CAOV3) | Potency (CASKI) | Potency (Es-2) | Potency (HeLa) | Potency (Hek293T) | Potency (JEG-3)

O=C(CCc1ccccc1)N1CCC(O)(Cn2cnc3cc(Cl)ccc3c2=O)CC1
inactive: max response (HEK293) -25.5% | max response (HaCat) -6.79% | max response (KB-3-1) -17% | max response (NIH3T3) -4.94% | Potency (C33A) | Potency (CAOV3) | Potency (CASKI) | Potency (Es-2) | Potency (HeLa) | Potency (Hek293T) | Potency (JEG-3)

CC1(c2nc3c(C(N)=O)cccc3[nH]2)CCCN1 (stereo not drawn)
inactive: max response (HEK293) -22.9% | max response (HaCat) -9.07% | outcome (KB-3-1) | max response (NIH3T3) -5.13% | Potency (C33A) | Potency (CAOV3) | Potency (CASKI) | Potency (Es-2) | Potency (HeLa) | Potency (Hek293T) | Potency (JEG-3)

CC(=O)O[C@H]1CC[C@H](C)[C@@]2(C)[C@H](OC(C)=O)c3c(C)coc3C(=O)[C@H]12
inactive: max response (HEK293) -27.7% | max response (HaCat) 2.83% | max response (KB-3-1) 6.49% | max response (NIH3T3) -5.72% | Potency (C33A) | Potency (CAOV3) | Potency (CASKI) | Potency (Es-2) | Potency (HeLa) | Potency (Hek293T) | Potency (JEG-3)

COc1cc(/C=C/C(=O)O[C@H]2[C@H](O)[C@@H](CO)O[C@@]2(CO)O[C@H]2O[C@H](CO)[C@@H](O)[C@H](O)[C@H]2O)ccc1O
inactive: max response (HEK293) 0.588% | max response (HaCat) -4.81% | max response (KB-3-1) 1.78% | max response (NIH3T3) 1.81% | Potency (C33A) | Potency (CAOV3) | Potency (CASKI) | Potency (Es-2) | Potency (HeLa) | Potency (Hek293T) | Potency (JEG-3)

CC(C)(O[C@@H]1O[C@H](CO)[C@@H](O)[C@H](O)[C@H]1O)C(OC(=O)/C=C\c1ccc(O)cc1)C(=O)OCc1ccc(O[C@@H]2O[C@H](CO)[C@@H](O)[C@H](O)[C@H]2O)cc1 (stereo partly drawn)
inactive: max response (HEK293) -30.7% | max response (HaCat) -19.6% | outcome (KB-3-1) | max response (NIH3T3) -27.1% | Potency (C33A) | Potency (CAOV3) | Potency (CASKI) | Potency (Es-2) | Potency (HeLa) | Potency (Hek293T) | Potency (JEG-3)

CC(=O)c1cc2c(cc1O)OC(C)(C)C=C2
inactive: max response (HEK293) 0.43% | max response (HaCat) -16.3% | outcome (KB-3-1) | max response (NIH3T3) -4.07% | Potency (C33A) | Potency (CAOV3) | Potency (CASKI) | Potency (Es-2) | Potency (HeLa) | Potency (Hek293T) | Potency (JEG-3)

CC(O)/C=C/C1C(C)C(O[C@@H]2O[C@H](CO)[C@@H](O)[C@H](O)[C@H]2O)C(O)CC1(C)C (stereo partly drawn)
inactive: max response (HEK293) -16.1% | max response (HaCat) 1.9% | max response (KB-3-1) 3.1% | max response (NIH3T3) 0.539% | Potency (C33A) | Potency (CAOV3) | Potency (CASKI) | Potency (Es-2) | Potency (HeLa) | Potency (Hek293T) | Potency (JEG-3)

CC(C)=CCC/C(C)=C/Cc1ccc(O)c(C2OC(=O)c3cc(C(=O)O)cc(O)c32)c1O (stereo not drawn)
inactive: max response (HEK293) 0.876% | max response (HaCat) -20.9% | max response (KB-3-1) -2.57% | max response (NIH3T3) 0.065% | Potency (C33A) | Potency (CAOV3) | Potency (CASKI) | Potency (Es-2) | Potency (HeLa) | Potency (Hek293T) | Potency (JEG-3)

C=C1C(=O)O[C@H]2[C@H]1CC/C(C)=C/CC[C@@]1(C)O[C@@H]21
inactive: max response (HEK293) -18.1% | max response (HaCat) -3.65% | max response (KB-3-1) -4.28% | max response (NIH3T3) 0.479% | Potency (C33A) | Potency (CAOV3) | Potency (CASKI) | Potency (Es-2) | Potency (HeLa) | Potency (Hek293T) | Potency (JEG-3)

CC1(C(=O)O)CCCC2(C)C3CCC4CC3(CCC12)CC4=O (stereo not drawn)
inactive: max response (HEK293) 0.827% | max response (HaCat) 2.83% | max response (KB-3-1) -1.11% | max response (NIH3T3) -6.02% | Potency (C33A) | Potency (CAOV3) | Potency (CASKI) | Potency (Es-2) | Potency (HeLa) | Potency (Hek293T) | Potency (JEG-3)

COCC1OC(OC(C)(C)C2CCC3(C)C=C(C4CCC5C4(C)CC(O)C4OC(C(C)(C)OC6OC(CO)C(O)C(O)C6NC(C)=O)CCC45C)CCC3O2)C(NC(C)=O)C(O)C1O (stereo not drawn)
inactive: max response (HEK293) -5.83% | max response (HaCat) -6.25% | max response (KB-3-1) 1.62% | max response (NIH3T3) 1.73% | activity change, negative = cytotoxicity (C33A) 10.6% [at 11.6 µM] | activity change, negative = cytotoxicity (CAOV3) -5.9% [at 11.6 µM] | activity change, negative = cytotoxicity (CASKI) 12.8% [at 11.6 µM] | activity change, negative = cytotoxicity (Es-2) 0.877% [at 11.6 µM] | activity change, negative = cytotoxicity (HeLa) 1.62% [at 11.6 µM] | activity change, negative = cytotoxicity (Hek293T) -4.4% [at 11.6 µM] | activity change, negative = cytotoxicity (JEG-3) 3.33% [at 11.6 µM]
